This note sets out measurements from PubChem BioAssay AID485297 (National Center for Advancing Translational Sciences (NCATS), 2010).

Hit rate of the full screen: of about 320,000 compounds, about 9,100 (2.8%) were called active. Inconclusive results (about 3%) are left out. This excerpt belongs to a sample that is enriched for actives. Unmarked numbers belong to inactive results. Calls come from the whole dose curve; as a rule, active = well fitted activation curve with a large enough effect; inconclusive = small, poorly fitted or top-dose-only effect; inactive = no such curve, though single readings can be large or run the other way.
Potency is the fitted concentration of half-maximal effect.

This test in a line: qHTS Assay for Rab9 Promoter Activators. For activation, negative = inhibition: % of control where 0% means no effect. Note: nearly all actives have a fitted effect of over 60% in size. Particulars: Huh7 Rab9 promoter-luciferase reporter, luminescence, 24 h; series mostly up to 9.22 µM; activation, negative = inhibition: at the top concentration. The gist of the method: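 Promoter activation is measured as luciferase luminescence in Huh7 cells stably transfected with a Rab9 promoter–luciferase construct, following 24 h compound exposure at 37 °C and 10 min reagent incubation at ambient temperature.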
A general note: In qHTS, concentration-response curves come from the screen itself.
As for `CCCNC(=O)CCc1c(C)nc2c(c(C)nn2-c2ccc(C)cc2)c1C`, the “activation, negative = inhibition” value is -3.89%.

Take `C[C@@H]1NC(=O)[C@@]2(C)[C@@H](c3ccccc3)[C@H]3COc4ccccc4[C@@H]3N2C1=O`: the “activation, negative = inhibition” value was 6.2%.

With `O=C(Nc1ncccc1O)c1ccc(C(=O)c2ccccc2)cc1`, the Potency is 4.47 µM (active).

On to `CCn1nc(C(=O)NNC(=O)C2CSC3(C)CCC(=O)N23)c2ccccc2c1=O` (stereo not given), for which the “activation, negative = inhibition” value is -0.95%.

As to `Nc1ccc(N=Nc2ccccc2Cl)c(N)n1`, the Potency was 2.82 µM (active).

As for `COc1ccc(CNC(=O)COc2ccccc2C(=O)c2cnn(-c3ccccc3)c2)cc1OC`, the “activation, negative = inhibition” value is 21.1%.

Regarding `O=C(N/N=C/C=C/c1ccco1)c1cccs1`, the Potency is 4.47 µM (active).

For the compound `COC(=O)C1CCN(CC(N)=O)CC1`, the “activation, negative = inhibition” value is 0.0472%.

In the case of `COc1cc2c(cc1OC)CC1(CCCCC1)N=C2`, the “activation, negative = inhibition” value is -4.73%.

On to `COc1ccc(C(=O)CSc2nnc(NC(=O)C3CC(=O)N(c4cccc(OC)c4)C3)s2)cc1` (stereo not given), for which the “activation, negative = inhibition” value is -1.42%.

Turning to `COc1ccc2nc(SCc3ccccc3)nc(C)c2c1`, the Potency is 1.41 µM (active).

In the case of `CCOc1cccc2cc(C(=O)OCC(=O)Nc3c(C)cccc3CC)c(=O)oc12`, the “activation, negative = inhibition” value was -0.156%.

With `O=C(CNC(=O)c1ccc2ccccc2c1)Nc1ncccc1O`, the “activation, negative = inhibition” value is 10.7%.

For `COc1ccc(N2C(=O)CC(Nc3ccc(F)cc3)C2=O)c([N+](=O)[O-])c1` (stereo not given), the “activation, negative = inhibition” value is 7.65%.

For `COc1ccc(/C=C2\SC(=O)N(CCC(=O)NC3CCS(=O)(=O)C3)C2=O)cc1` (stereo not given), the Potency is 2.51 µM (active).

Regarding `O=c1oc(-c2ccco2)nc2sc3c(c12)CCCCC3`, the Potency was 3.55 µM (active).

Take `CCOc1ccc(S(=O)(=O)N2CCCCC2)cc1NC(=O)CN1CCCC1c1cccs1` (stereo not given): the “activation, negative = inhibition” value was -24.3%.

In the case of `COc1ccc(C)cc1NC(=O)c1ccc(-c2ccc(C(C)=O)cc2)o1`, the “activation, negative = inhibition” value is -1.54%.

`O=C(Cn1c(-c2cncs2)nc2ccccc21)NC1CCCC1`: the “activation, negative = inhibition” value is -3.47%.

`O=C1C=C(c2cccc(Cl)c2)C[C@@H](c2ccc(F)cc2)C1`: the “activation, negative = inhibition” value was -3%.

Take `COc1ccc(/C=C/c2nnc(NC(=O)C(C)C)s2)cc1`: the “activation, negative = inhibition” value was 24.8%.

`NNC(=O)c1ccc(Cl)cc1Cl`: the “activation, negative = inhibition” value is -0.559%.

For the compound `COC(=O)CSc1nc2ccccc2c(=O)n1Cc1ccccc1`, the “activation, negative = inhibition” value was -0.304%.

With `COCc1c(C(=O)OCC(=O)Nc2ccc(OC(F)F)cc2)oc2ccccc12`, the “activation, negative = inhibition” value was -0.02%.

Regarding `CN(c1ccccc1)S(=O)(=O)c1ccc(C(=O)NCCc2ccccc2)cc1`, the “activation, negative = inhibition” value was 27.2%.

For `Cc1ccc(NC(=O)CN2CCC(C(N)=O)CC2)cc1[N+](=O)[O-]`, the “activation, negative = inhibition” value is 18.2%.

For `CCOCc1c(C(=O)N2CCN(Cc3ccc(Br)s3)CC2)oc2ccccc12`, the “activation, negative = inhibition” value was -5.16%.

For `Cc1ccc(NC(=O)Cc2nc(COC(=O)C(C)NS(=O)(=O)c3ccc(C)cc3)cs2)cc1` (stereo not given), the “activation, negative = inhibition” value was 8.45%.

`O=C1C=C(c2cc(C(F)(F)F)cc(C(F)(F)F)c2)C[C@@H](c2ccc3c(c2)OCO3)C1`: the “activation, negative = inhibition” value was -9.28%.

In the case of `Cc1ccc(C(=O)CN2C(=O)NC3(CCOc4ccccc43)C2=O)s1` (stereo not given), the “activation, negative = inhibition” value was -1.26%.

For the compound `CC(=O)Nc1ccc(/C=C/C(=O)c2ccccc2)cc1`, the Potency is 3.98 µM (active).

`CC(=O)c1ccccc1NC(=O)C1CC(=O)N(c2ccc3c(c2)OCCO3)C1` (stereo not given): the “activation, negative = inhibition” value is -0.721%.

Turning to `CCOc1cc(CNCCN(C)C)c(Cl)cc1OCC(=O)NCCc1ccccc1`, the “activation, negative = inhibition” value was -6.67%.

As for `Cc1cc(Cl)ccc1OCc1nc(-c2ccncc2)no1`, the Potency was 2.82 µM (active).

As for `Cc1nc(/N=C(\N)NC(=O)NC2CCCCC2)nc2ccccc12`, the “activation, negative = inhibition” value is -23.8%.

Regarding `CC(C)c1ccc(N2CCN(C(=O)c3ccccc3NC(=O)/C=C(\C(=O)O)c3ccccc3)CC2)cc1`, the “activation, negative = inhibition” value is 1.27%.

Consider `COc1ccc(CNc2nccs2)cc1`, for which the “activation, negative = inhibition” value is 22.9%.

As to `CCOc1ccc(NC(=O)c2ccc(NC(=O)COC(=O)c3ccc(NC(=O)CC#N)cc3)cc2)cc1`, the Potency was 2.24 µM (active).

As for `COc1ccc(NS(=O)(=O)c2ccc(C)c(C(=O)NCC(c3cccs3)N3CCOCC3)c2)cc1` (stereo not given), the “activation, negative = inhibition” value is 0.739%.

Consider `CC(C)(C)OC(=O)Nc1ccc([C@@H](NC(=O)OC(C)(C)C)C(=O)OC(C)(C)C)cc1`, for which the “activation, negative = inhibition” value was 0.239%.

Consider `O=C1CC[C@H](O)CCN1[C@H](CSc1ccc(Br)cc1)Cc1ccccc1`, for which the “activation, negative = inhibition” value is -7.37%.

On to `CCC(=O)Nc1ccc(C(=O)Nc2cc(C)on2)cc1`, for which the “activation, negative = inhibition” value was 26.5%.

As for `Fc1ccc(COc2cccc(-c3n[nH]c(=S)o3)c2)cc1`, the “activation, negative = inhibition” value is 1.15%.

For the compound `COc1ccc(C2(C)ON(c3ccccc3C(F)(F)F)C2=O)cc1` (stereo not given), the “activation, negative = inhibition” value was -2.59%.

As to `CC(=O)Nc1ccc(NC(=S)NC(=O)/C=C/c2ccccc2)cc1`, the “activation, negative = inhibition” value was 0.0543%.

On to `O=C(NNC(=O)c1cc(S(=O)(=O)N2CCCCC2)ccc1Cl)c1ccccc1O`, for which the “activation, negative = inhibition” value is 1.25%.

Take `COc1ccccc1N1CCN(/N=C/c2ccc(O)cc2O)CC1`: the Potency is 3.16 µM (active).

With `CCN1/C(=C/C(=S)Nc2ccccc2)Sc2ccccc21`, the Potency was 2.82 µM (active).

As to `O=C(Nc1nnc(C2CC2)s1)c1cc(Cl)sc1Cl`, the “activation, negative = inhibition” value was 16%.

In the case of `COc1ccc(S(=O)(=O)N2CCC(C(=O)OCC(=O)c3ccccc3)CC2)cc1[N+](=O)[O-]`, the “activation, negative = inhibition” value was -4.69%.

`CC1CCN(c2c(NCc3ccc(C(=O)NCc4ccccc4)cc3)c(=O)c2=O)CC1`: the “activation, negative = inhibition” value is 0.271%.

For the compound `COc1ccc(C(=O)Nc2ccccc2C(=O)NCc2ccco2)cc1`, the “activation, negative = inhibition” value was -0.959%.

Regarding `COc1ccc(OCC(=O)Nc2nnc(-c3ccco3)s2)cc1`, the “activation, negative = inhibition” value is -2.66%.

Take `O=C(COc1nc2ccccc2nc1N1CCOCC1)NCC(F)(F)F`: the “activation, negative = inhibition” value was 1.89%.

`CCn1nnnc1SCC(=O)Nc1ccc(N(C)C)cc1`: the “activation, negative = inhibition” value is 24.8%.
